# This is part of a sample that, as a whole, favours compounds with a hit. Of some 79,000 tested, about 15% had one in any assay. A number with no mark means an inactive call. Calls of active or inactive are those of the source. Cut-off read from the data, not from the text of the source: active = growth inhibition above about 70%; inactive = the rest.
# Experiments:
# [1] = NCI Yeast Anticancer Drug Screen. Data for the rad52 strain (AID 147);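 note: 0% = growth of vehicle-treated control cultures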; conditions: S. cerevisiae rad52 mutant growth inhibition, hits give high values
# Procedure, shortened: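 Here a repair-compromised yeast strain receives each compound; its growth is then quantified and normalised to vehicle-only controls.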
# [2] = NCI Yeast Anticancer Drug Screen. Data for the wt1 strain (AID 149);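 note: 0% = growth of vehicle-treated wt1 cultures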; conditions: S. cerevisiae wt1 strain (SPY 50644) growth inhibition, hits give high values
# Procedure, shortened: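 Measured: growth of wt1 yeast under compound versus vehicle treatment, reported as inhibition.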
# [3] = NCI Yeast Anticancer Drug Screen. Data for the rad50EPP+ strain (AID 151);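 note: 0% = growth of vehicle-treated control cultures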; conditions: S. cerevisiae rad50 mutant strain, hits give high values
# Procedure, shortened: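 Read-out is yeast growth inhibition relative to vehicle; cells used were the rad50EPP+ strain.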
# [4] = NCI Yeast Anticancer Drug Screen. Data for the mgt1 strain (AID 153); conditions: S. cerevisiae mgt1 mutant growth inhibition, hits give high values
# Procedure, shortened: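 Measured: inhibition of mgt1 yeast growth by compound, normalized to vehicle-treated cultures.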
# [5] = NCI Yeast Anticancer Drug Screen. Data for the rad50 strain (AID 155);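 note: 0% = growth of vehicle-only cultures of the same strain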; conditions: S. cerevisiae rad50 strain growth inhibition, hits give high values
# Procedure, shortened: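 Growth of the mutant yeast was measured after compound exposure and referenced to vehicle-treated cultures.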
# [6] = NCI Yeast Anticancer Drug Screen. Data for the mec2-1 strain (AID 157); conditions: S. cerevisiae mec2-1 strain, hits give high values
# Procedure, shortened: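 Using mec2-1 yeast: add compound, measure growth, express inhibition versus vehicle-treated cultures.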
# [7] = NCI Yeast Anticancer Drug Screen. Data for the rad14 strain (AID 159);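 note: 0% = growth of vehicle-treated control cultures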; conditions: S. cerevisiae rad14 strain growth inhibition, hits give high values
# Procedure, shortened: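 Here, inhibition of yeast growth was measured after compound exposure, using a strain with a genetic defect in DNA damage repair and vehicle-treated cultures as the reference.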
# [8] = NCI Yeast Anticancer Drug Screen. Data for the sgs1 mgt1 strain (AID 161);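 note: 0% = growth of cultures given vehicle only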; conditions: S. cerevisiae sgs1 mgt1 strain, hits give high values
# Procedure, shortened: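 Compounds are added to genetically altered yeast, and growth is compared with cultures given vehicle alone to give percent inhibition.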
# [9] = NCI Yeast Anticancer Drug Screen. Data for the CLN2oe strain (AID 163);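 note: 0% = growth of vehicle-only control cultures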; conditions: S. cerevisiae CLN2oe strain, hits give high values
# Procedure, shortened: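 Whole-cell yeast growth assay. A strain engineered for altered cell-cycle control received compound, and inhibition relative to vehicle-treated cultures was recorded.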
# [10] = NCI Yeast Anticancer Drug Screen. Data for the cln2 rad14 strain (AID 165);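 note: 0% = growth equal to vehicle treated cultures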; conditions: S. cerevisiae cln2 rad14 strain, hits give high values
# Procedure, shortened: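 Yeast strain cln2 rad14, bearing defects in cell cycle control and DNA repair, serves as the test system; values reflect growth inhibition compared with vehicle.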
# [11] = NCI Yeast Anticancer Drug Screen. Data for the bub3 strain (AID 167); conditions: S. cerevisiae bub3 mutant strain, hits give high values
# Procedure, shortened: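 Whole-cell yeast assay. The mutant strain was incubated with compounds, and growth inhibition was determined by comparison with vehicle-treated cells.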
# [12] = NCI Yeast Anticancer Drug Screen. Data for the wt2 strain (AID 169);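 note: 0% = growth of vehicle-treated yeast cultures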; conditions: S. cerevisiae wt2 strain growth inhibition, hits give high values
# Procedure, shortened: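 Treated yeast vs. vehicle-treated yeast: growth inhibition determined.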
# [13] = NCI Yeast Anticancer Drug Screen. Data for the mlh1 strain (AID 171);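 note: 0% = growth of vehicle-treated control cultures of the same strain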; conditions: S. cerevisiae mlh1 strain growth inhibition, hits give high values
# Procedure, shortened: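 A yeast strain with a defined genetic lesion serves as the test organism. Cultures receive compound or vehicle, and growth is measured.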
# [14] = NCI Yeast Anticancer Drug Screen. Data for the sgs1 strain (AID 173);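 note: 0% = growth of vehicle-only control cultures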; conditions: S. cerevisiae sgs1 mutant, hits give high values
# Procedure, shortened: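 A genetically defined yeast mutant is incubated with the test compound, and its growth is compared to that of the same strain given vehicle.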
# [15] = NCI Yeast Anticancer Drug Screen. Data for the mlh1 rad18 strain (AID 175); conditions: S. cerevisiae mlh1 rad18 strain growth inhibition, hits give high values
# Procedure, shortened: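 Steps: expose repair-defective yeast to compound; measure growth; express inhibition against vehicle-treated controls.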
# [16] = NCI Yeast Anticancer Drug Screen. Data for the rad18 strain (AID 177); conditions: S. cerevisiae rad18 mutant growth inhibition, hits give high values
# Procedure, shortened: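 Measured value is growth inhibition of a yeast strain bearing a DNA repair alteration, referenced to vehicle-treated cells.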
# [17] = at 5.0 µM (retest, dose inferred, filed as 0.5)
# [18] = at 50.0 µM (retest, dose inferred, filed as 5.0)
smiles,measurement,setting,value
CCCOC(=O)C(F)C(Br)C(=O)OCCC (stereo not drawn),growth inhibition,[1]; at 1.2 µM,38%
same,growth inhibition,[1]; at 3.7 µM,89% (active)
same,growth inhibition,[1]; at 11.0 µM,96% (active)
same,growth inhibition,[1]; at 33.0 µM,96% (active)
same,growth inhibition,[1]; at 100.0 µM,99% (active)
same,growth inhibition,[2]; at 1.2 µM,42%
same,growth inhibition,[2]; at 3.7 µM,95% (active)
same,growth inhibition,[2]; at 11.0 µM,98% (active)
same,growth inhibition,[2]; at 33.0 µM,97% (active)
same,growth inhibition,[2]; at 100.0 µM,99% (active)
same,growth inhibition,[3]; at 1.2 µM,33%
same,growth inhibition,[3]; at 3.7 µM,28%
same,growth inhibition,[3]; at 11.0 µM,94% (active)
same,growth inhibition,[3]; at 33.0 µM,98% (active)
same,growth inhibition,[3]; at 100.0 µM,98% (active)
same,growth inhibition,[4]; at 1.2 µM,54%
same,growth inhibition,[4]; at 3.7 µM,90% (active)
same,growth inhibition,[4]; at 11.0 µM,97% (active)
same,growth inhibition,[4]; at 33.0 µM,98% (active)
same,growth inhibition,[4]; at 100.0 µM,99% (active)
same,growth inhibition,[5]; at 1.2 µM,58%
same,growth inhibition,[5]; at 3.7 µM,90% (active)
same,growth inhibition,[5]; [17],44%
same,growth inhibition,[5]; at 11.0 µM,97% (active)
same,growth inhibition,[5]; at 33.0 µM,97% (active)
same,growth inhibition,[5]; [18],98% (active)
same,growth inhibition,[5]; at 50.0 µM,89.8% (active)
same,growth inhibition,[5]; at 100.0 µM,99% (active)
same,growth inhibition,[6]; at 1.2 µM,71% (active)
same,growth inhibition,[6]; at 3.7 µM,97% (active)
same,growth inhibition,[6]; [17],67%
same,growth inhibition,[6]; at 11.0 µM,97% (active)
same,growth inhibition,[6]; at 33.0 µM,98% (active)
same,growth inhibition,[6]; [18],100% (active)
same,growth inhibition,[6]; at 50.0 µM,92% (active)
same,growth inhibition,[6]; at 100.0 µM,99% (active)
same,growth inhibition,[7]; at 1.2 µM,21%
same,growth inhibition,[7]; at 3.7 µM,67%
same,growth inhibition,[7]; at 11.0 µM,97% (active)
same,growth inhibition,[7]; at 33.0 µM,97% (active)
same,growth inhibition,[7]; at 100.0 µM,100% (active)
same,growth inhibition,[8]; [17],21%
same,growth inhibition,[8]; [18],98% (active)
same,growth inhibition,[8]; at 50.0 µM,91.9% (active)
same,growth inhibition,[9]; at 1.2 µM,48%
same,growth inhibition,[9]; at 3.7 µM,87% (active)
same,growth inhibition,[9]; at 11.0 µM,97% (active)
same,growth inhibition,[9]; at 33.0 µM,97% (active)
same,growth inhibition,[9]; at 100.0 µM,98% (active)
same,growth inhibition,[10]; [17],11%
same,growth inhibition,[10]; [18],70% (active)
same,growth inhibition,[10]; at 50.0 µM,90.7% (active)
same,growth inhibition,[11]; at 1.2 µM,38%
same,growth inhibition,[11]; at 3.7 µM,82% (active)
same,growth inhibition,[11]; [17],30%
same,growth inhibition,[11]; at 11.0 µM,93% (active)
same,growth inhibition,[11]; at 33.0 µM,96% (active)
same,growth inhibition,[11]; [18],99% (active)
same,growth inhibition,[11]; at 50.0 µM,90.5% (active)
same,growth inhibition,[11]; at 100.0 µM,96% (active)
same,growth inhibition,[12]; at 1.2 µM,57%
same,growth inhibition,[12]; at 3.7 µM,98% (active)
same,growth inhibition,[12]; at 11.0 µM,98% (active)
same,growth inhibition,[12]; at 33.0 µM,98% (active)
same,growth inhibition,[12]; at 100.0 µM,100% (active)
same,growth inhibition,[13]; at 1.2 µM,40%
same,growth inhibition,[13]; at 3.7 µM,92% (active)
same,growth inhibition,[13]; at 11.0 µM,98% (active)
same,growth inhibition,[13]; at 33.0 µM,97% (active)
same,growth inhibition,[13]; at 100.0 µM,99% (active)
same,growth inhibition,[14]; at 1.2 µM,50%
same,growth inhibition,[14]; at 3.7 µM,96% (active)
same,growth inhibition,[14]; at 11.0 µM,98% (active)
same,growth inhibition,[14]; at 33.0 µM,97% (active)
same,growth inhibition,[14]; at 100.0 µM,99% (active)
same,growth inhibition,[15]; [17],93% (active)
same,growth inhibition,[15]; [18],98% (active)
same,growth inhibition,[15]; at 50.0 µM,89% (active)
same,growth inhibition,[16]; at 1.2 µM,59%
same,growth inhibition,[16]; at 3.7 µM,93% (active)
same,growth inhibition,[16]; at 11.0 µM,97% (active)
same,growth inhibition,[16]; at 33.0 µM,96% (active)
same,growth inhibition,[16]; at 100.0 µM,98% (active)
